From PubChem BioAssay (EPA / NIEHS) come the findings set out here.

Each structure is given as a SMILES string. Where “and” joins values, the source holds several entries; their conditions need not be identical. Equal entries are not always repeated. Results filed as inconclusive are left out. The source holds several records for some structures; these can differ, active in one and inactive in another. Calls of active or inactive are those of the source. The calls were made as follows, unless noted: active = hit-call score of the fitted dose curve at least 0.9, where 1 is the maximum; inactive = score below 0.9.

Read-out in assay [1]: Interleukin-8 (IL8), CXCL8 (gene 3576)
Kind of assay: BSK_3C_IL8: BioMAP Diversity Plus: 3C Assay for Interleukin-8 (IL8) Biomarker Activity (AID 2283020). The settings on record: primary human endothelial cells (HUVEC); actives raise or lower the signal. The procedure, abridged:
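Using DMSO-treated wells as the baseline, bidirectional curve fitting was applied to ELISA-measured IL-8 from human umbilical vein endothelial cultures sampled 24 h after compound addition.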

Read-out in assay [2]: Monokine induced gamma interferon (MIG), CXCL9 (gene 4283)
Kind of assay: BSK_3C_MIG: BioMAP Diversity Plus: 3C Assay for Monokine induced gamma interferon (MIG) Biomarker Activity (AID 2283021).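 As to AC50: MIG protein level measured by immunoassay in the treated endothelial cultures.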 The settings on record: primary human endothelial cells (HUVEC); actives raise or lower the signal. In short, it runs like this:
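ELISA-measured MIG in dosed HUVEC 3C cultures at 24 h, analysed by bidirectional fitting with DMSO defining baseline activity.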

The target in assay [3] is human Vitamin D Receptor (VDR), VDR (gene 7421) (UniProt P11473). Nature of the assay: ATG_VDR_TRANS: Attagene TRANS-FACTORIAL HepG2 Assay for human Vitamin D Receptor (VDR) (AID 2283022; active = hit-call score of the fitted dose curve at least 0.9, where 1 is the maximum). The procedure, abridged:
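RT-PCR/capillary electrophoresis read-out of reporter mRNA induction in transiently transfected HepG2; 24 h dosing; chimeric NR-Gal4 (TRANS format); gain-of-signal fit against DMSO baseline.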

Assay [4] can be described thus: BSK_3C_SRB: Viability Assessment in the BioMAP Diversity Plus: 3C Assay (AID 2283023).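 Also: fitted both ways against DMSO so a hit may be signal rise or drop.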 As to conditions: primary human endothelial cells (HUVEC). In short, it runs like this:
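HUVEC, 24 h post-dose; 10% TCA fix, 0.1% SRB stain, A560 nm. Bidirectional curve fit vs DMSO negative control.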

Read-out in assay [5]: Matrix Metallopeptidase 1 (MMP1), MMP1 (gene 4312)
Kind of assay: BSK_BE3C_MMP1: BioMAP Diversity Plus: BE3C Assay for Matrix Metallopeptidase 1 (MMP1) Biomarker Activity (AID 2283024). The settings on record: primary human bronchial epithelial cells; actives raise or lower the signal. The procedure, abridged: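 In this multiplexed primary-cell system, human bronchial epithelium received chemicals for 24 h before an ELISA for MMP1. Values reflect bidirectional fits normalised to the DMSO baseline.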

Read-out in assay [6]: Pselectin, SELP (gene 6403)
Nature of the assay: BSK_4H_Pselectin: BioMAP Diversity Plus: 4H Assay for Pselectin Biomarker Activity (AID 2283026). As to conditions: primary human endothelial cells (HUVEC); actives raise or lower the signal. The procedure, abridged:
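Bidirectional fits against DMSO gave the endpoint. Cells: primary human umbilical vein endothelium, chemical-treated for 24 h before ELISA detection of P-selectin.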

Assay [7] can be described thus: BSK_4H_SRB: Viability Assessment in the BioMAP Diversity Plus: 4H Assay (AID 2283027).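 Also: cells exposed to compound for 24 h before staining.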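 As to AC50: curves fitted both ways versus DMSO so AC50 may be loss or gain.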 The settings on record: primary human endothelial cells (HUVEC). In short, it runs like this: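 HUVEC, 24 h post-dose; 10% TCA fix, 0.1% SRB stain, A560 nm. Total protein = overt cytotoxicity, parallel to biomarker read. Bidirectional fit vs DMSO baseline.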
Assay [8] in a line: BSK_BE3C_SRB: Viability Assessment in the BioMAP Diversity Plus: BE3C Assay (AID 2283028).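 As to AC50: fitted both ways so AC50 may mark signal gain or loss versus DMSO.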 The settings on record: primary human bronchial epithelial cells. The procedure, abridged:
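Primary human bronchial epithelium; chemical dosing, 24 h; 10% TCA fix, 0.1% SRB stain, A560; bidirectional fit vs DMSO baseline.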

Read-out in assay [9]: Thrombomodulin, THBD (gene 7056)
Nature of the assay: BSK_3C_Thrombomodulin: BioMAP Diversity Plus: 3C Assay for Thrombomodulin Biomarker Activity (AID 2283029). As to conditions: primary human endothelial cells (HUVEC); actives raise or lower the signal. In short, it runs like this: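 In a multiplexed primary-cell system, human umbilical vein endothelium received chemical and was assayed 24 h later for thrombomodulin by ELISA. Parallel cultures were SRB-stained (0.1% SRB after 10% TCA fixation, read at 560 nm) to flag cytotoxicity.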

Read-out in assay [10]: Urokinase-type plasminogen activator receptor (uPAR), PLAUR (gene 5329)
Nature of the assay: BSK_4H_uPAR: BioMAP Diversity Plus: 4H Assay for Urokinase-type plasminogen activator receptor (uPAR) Biomarker Activity (AID 2283030). As to conditions: primary human endothelial cells (HUVEC); actives raise or lower the signal. In short, it runs like this:
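HUVEC, 24 h post-dose; uPAR by ELISA; bidirectional fit vs DMSO baseline.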

Read-out in assay [11]: Vascular endothelial growth factor receptor 2 (Homo sapiens) (UniProt P35968)
Kind of assay: BSK_4H_VEGFRII: BioMAP Diversity Plus: 4H Assay for Vascular endothelial growth factor receptor 2 (VEGFR2) Biomarker Activity (AID 2283031).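 As to AC50: cell-surface VEGFR2 protein level quantified by ELISA.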 As to conditions: primary human endothelial cells (HUVEC); actives raise or lower the signal. The procedure, abridged:
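HUVEC (human primary), 4H system; 24 h post-dose; VEGFRII by ELISA; bidirectional curve fit vs DMSO baseline; gain or loss of signal scored.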

Read-out in assay [12]: Human Leukocyte Antigen - DR isotype (HLADR), HLA-DRA (gene 3122)
Kind of assay: BSK_BE3C_HLADR: BioMAP Diversity Plus: BE3C Assay for Human Leukocyte Antigen - DR isotype (HLADR) Biomarker Activity (AID 2283032). As to conditions: primary human bronchial epithelial cells; actives raise or lower the signal. The procedure, abridged:
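BioMAP BE3C format: human bronchial epithelium, 24 h compound treatment, ELISA detection of HLA-DR, with bidirectional analysis relative to DMSO.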

Read-out in assay [13]: Vascular cell adhesion molecule 1 (VCAM1), VCAM1 (gene 7412)
Nature of the assay: BSK_4H_VCAM1: BioMAP Diversity Plus: 4H Assay for Vascular cell adhesion molecule 1 (VCAM1) Biomarker Activity (AID 2283033).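 As to outcome: cell-surface VCAM-1 protein measured by ELISA.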 As to conditions: primary human endothelial cells (HUVEC); actives raise or lower the signal. The procedure, abridged:
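In this human endothelial (HUVEC) system, biomarker ELISA was run 24 h after compound addition, and total protein in parallel wells was assessed by SRB at 560 nm; DMSO served as negative control.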

Read-out in assay [14]: Interferon-gamma inducible Protein 10 (IP10), CXCL10 (gene 3627)
Nature of the assay: BSK_BE3C_IP10: BioMAP Diversity Plus: BE3C Assay for Interferon-gamma inducible Protein 10 (IP10) Biomarker Activity (AID 2283034). The settings on record: primary human bronchial epithelial cells; actives raise or lower the signal. In short, it runs like this:
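BE3C cells (human bronchial epithelial, primary); 24 h exposure; ELISA for IP-10; DMSO-referenced bidirectional fit.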

Read-out in assay [15]: Monokine induced gamma interferon (MIG), CXCL9 (gene 4283)
Nature of the assay: BSK_BE3C_MIG: BioMAP Diversity Plus: BE3C Assay for Monokine induced gamma interferon (MIG) Biomarker Activity (AID 2283035). The settings on record: primary human bronchial epithelial cells; actives raise or lower the signal. In short, it runs like this: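 Dose cells (human primary bronchial epithelial), incubate 24 h, quantify MIG by ELISA, then fit concentration–response in both directions relative to DMSO control.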

Read-out in assay [16]: Plasminogen activator inhibitor-1 (PAI1), SERPINE1 (gene 5054)
Kind of assay: BSK_BE3C_PAI1: BioMAP Diversity Plus: BE3C Assay for Plasminogen activator inhibitor-1 (PAI1) Biomarker Activity (AID 2283037). The settings on record: primary human bronchial epithelial cells; actives raise or lower the signal. In short, it runs like this: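 In this multiplexed primary-cell system, bronchial epithelial cells receive test chemical and are sampled at 24 h. PAI-1 is read by ELISA, with DMSO serving as negative control for bidirectional fitting.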

Read-out in assay [17]: urokinase plasminogen activator (uPA), PLAU (gene 5328)
Kind of assay: BSK_BE3C_uPA: BioMAP Diversity Plus: BE3C Assay for urokinase plasminogen activator (uPA) Biomarker Activity (AID 2283038).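 As to outcome: uPA protein level quantified by ELISA in cell cultures; uPA read one day after compound addition.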 As to conditions: primary human bronchial epithelial cells; actives raise or lower the signal. The procedure, abridged: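 ELISA read-out of uPA in human lung primary bronchial epithelial cultures, 24 h post-dosing. Gain or loss of signal fitted bidirectionally relative to DMSO baseline; cytotoxicity checked in parallel cultures via SRB total protein stain.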

Read-out in assay [18]: Urokinase-type plasminogen activator receptor (uPAR), PLAUR (gene 5329)
Nature of the assay: BSK_BE3C_uPAR: BioMAP Diversity Plus: BE3C Assay for Urokinase-type plasminogen activator receptor (uPAR) Biomarker Activity (AID 2283039).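 As to outcome: uPAR protein level measured by ELISA on the cells; cells exposed to compound for one day before measurement.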 The settings on record: primary human bronchial epithelial cells; actives raise or lower the signal. In short, it runs like this:
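Chemically treated human bronchial epithelial cells (lung primary) are assayed for uPAR by ELISA after 24 h, with data fitted in both directions using DMSO as negative control.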

Assay [19] is described as follows: BSK_3C_Vis: BioMAP Diversity Plus: 3C Assay for Morphology Visualization (AID 2283025).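 Also: light microscopy image of cell morphology used as background control; fitted both ways so gain or loss versus DMSO counts.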 The settings on record: primary human endothelial cells (HUVEC). In short, it runs like this:
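Light-microscopy morphology readout, 24 h exposure, human primary umbilical vein endothelium; analysed relative to DMSO with bidirectional fitting.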

Read-out in assay [20]: Transforming growth factor beta 1 (TGFb1), TGFB1 (gene 7040)
Kind of assay: BSK_BE3C_TGFb1: BioMAP Diversity Plus: BE3C Assay for Transforming growth factor beta 1 (TGFb1) Biomarker Activity (AID 2283036;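 as to outcome: TGF-b1 protein level measured by ELISA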). The settings on record: primary human bronchial epithelial cells; actives raise or lower the signal. The procedure, abridged:
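TGF-b1 measured via ELISA, 24 h after chemical dosing of human bronchial epithelial cells (BE3C). Overt cytotoxicity assessed in parallel by SRB (0.1%, TCA-fixed, 560 nm); analysis bidirectional relative to DMSO.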

By AC50 is commonly meant the midpoint of the concentration-response curve, whichever way the signal moves.

human Vitamin D Receptor (VDR), VDR (gene 7421), sequence (P11473 whole entry, looked up, the tested form may be a part): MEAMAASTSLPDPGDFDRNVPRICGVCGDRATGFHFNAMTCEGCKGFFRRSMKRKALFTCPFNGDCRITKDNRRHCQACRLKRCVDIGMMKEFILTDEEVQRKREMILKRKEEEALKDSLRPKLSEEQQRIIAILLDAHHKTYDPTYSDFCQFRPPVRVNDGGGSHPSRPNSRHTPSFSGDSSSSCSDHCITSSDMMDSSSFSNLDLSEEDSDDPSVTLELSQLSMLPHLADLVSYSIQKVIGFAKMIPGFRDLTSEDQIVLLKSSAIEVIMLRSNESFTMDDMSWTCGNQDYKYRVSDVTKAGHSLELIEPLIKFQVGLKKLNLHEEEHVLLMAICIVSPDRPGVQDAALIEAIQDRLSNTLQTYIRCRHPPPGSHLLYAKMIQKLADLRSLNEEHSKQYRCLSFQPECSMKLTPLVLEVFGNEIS

Regarding `O=C(CC(=O)C(F)(F)C(F)(F)C(F)(F)F)c1cccs1`, the AC50 in assay [1] was 15.8 µM (active) and 17.3 µM (active); in assay [2], 51.9 µM (active) and 52.2 µM (active); in assay [4], 24.1 µM (active) and 43.7 µM (active); in assay [5] it was 43.6 µM (active) and 45.2 µM (active); in assay [6] it was 19.1 µM (active) and 20.2 µM (active); in assay [7], 34.4 µM (active) and 44.3 µM (active). Moreover, the AC50 is 30 µM (active) and 37.9 µM (active) in assay [8]; 49.1 µM (active) and 54.8 µM (active) in [10]; 8.16 µM (active) in assay [11]; 20.4 µM (active) and 23.8 µM (active) in assay [12]; 27.6 µM (active) and 31 µM (active) in assay [13]; 19.5 µM (active) and 18.9 µM (active) in assay [14]. For the same compound, the AC50 was 24.6 µM (active) and 42 µM (active) in [15]; 10.9 µM (active) and 10 µM (active) in assay [16]; 47.4 µM (active) and 46 µM (active) in assay [17]; 45.6 µM (active) in assay [18]. Moreover, the call in assay [3], in [9] and in assay [11] was inactive.

With `O=C1OC2(c3ccccc31)c1cc(I)c(O)c(I)c1Oc1c2cc(I)c(O)c1I`, the result in assay [1], in assay [2], in assay [3] and in assay [7] was inactive. Besides, the AC50 in [4] was 12 µM (active); in assay [5], 3.22 µM (active); in [19], 22.5 µM (active); in [6], 12 µM (active); in assay [9], 7.01 µM (active); in assay [10], 8.51 µM (active). For the same compound, the AC50 was 3.36 µM (active) in [11]; 4.33 µM (active) in assay [12]; 13.6 µM (active) in assay [14]; 19.9 µM (active) in [15]; 3.9 µM (active) in assay [20]; 4.07 µM (active) in assay [16]. Further, the AC50 is 8.35 µM (active) in [17] and 6.1 µM (active) in assay [18].

Turning to `O=C(O)CCC(F)(F)C(F)(F)C(F)(F)C(F)(F)C(F)(F)C(F)(F)F`, the result in assay [1], in [2], in assay [3], in [4], in assay [5] and in assay [6] was inactive. Also, the result in [7], in [8], in assay [9], in [10], in assay [11] and in assay [12] was inactive. For the same compound, the result in [13], in [14], in [15], in assay [16], in [17] and in assay [18] was inactive. Further, in assay [5], the AC50 was 7.99 µM (active).

`CN(CCO)S(=O)(=O)C(F)(F)C(F)(F)C(F)(F)C(F)(F)C(F)(F)C(F)(F)C(F)(F)C(F)(F)F`: the outcome in assay [1], in assay [2], in [4], in [5], in assay [6] and in assay [7] was inactive. For the same compound, the outcome in assay [8], in [9], in assay [10], in assay [11], in [12] and in assay [13] was inactive. The result in [14], in assay [15], in assay [16], in assay [17] and in assay [18] was inactive. For the same compound, the AC50 was 1.63 µM (active) in [5] and 0.243 µM (active) in assay [6].

As to `CC(C)(C)c1ccc(O)c(O)c1`, the result in [1], in [2], in assay [3], in assay [5], in assay [8] and in [9] was inactive. Besides, the outcome in [10], in [11], in assay [12], in [14], in assay [15] and in [20] was inactive. The result in assay [16], in assay [17] and in assay [18] was inactive. Further, the concentration at half-maximal activity (AC50) in [4] was 5.42 µM (active); in assay [19], 8.8 µM (active); in assay [6], 20 µM (active); in assay [7], 5.52 µM (active); in [13] it was 17.1 µM (active).
